Measurements reported in PubChem BioAssay AID1578 (Sanford-Burnham Center for Chemical Genomics, 2009).
Screen size: about 290,000 compounds; about 3,000 (1%) were called active. Cut-off read from the data, not from the text of the source: active = inhibition mostly above about 36% (no sharp cut-off); inactive = mostly below about 34%. Only a selection was taken, and actives are over-represented in it overall.

Assay: NOD1 signaling inhibitors, primary screen, cell-based, luminescence, uHTS (AID 1578);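 note: HEK-293T reporter cells stimulated with the NOD1 agonist gamma-tri-DAP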
Settings: NOD1-driven NF-kB luciferase reporter cells, at 4 µM, hits give high values

Row | Compound | inhibition
1 | Cc1cc(C)c(S(=O)(=O)c2ccccc2)c(N2CCOCC2)n1 | -15.6% (inactive)
2 | O=C(O)COc1ccccc1C(Nc1cccnc1)c1cc(Cl)c2cccnc2c1O (configuration not stated) | -3.2% (inactive)
3 | CCN(CC)c1ccc(C(=O)n2cnc3ccccc32)cc1 | 38.7% (active)
4 | C=CCC1(CC=C)CCCN1C(=O)c1cc(COc2cccc(OC)c2)on1 | 0.2% (inactive)
5 | O=C(c1ccc(S(=O)(=O)Cc2ccccc2F)c([N+](=O)[O-])c1)N1CCCCCC1 | 1% (inactive)
6 | CC1CCCC(C)N1C(=O)CSc1nc2c(c(=O)n(C)c(=O)n2C)n1C (configuration not stated) | -1% (inactive)
7 | CC1CN(Cc2nc3c(c(=O)[nH]c(=O)n3C)n2CCN2CCOCC2)CC(C)O1 (configuration not stated) | 7.3% (inactive)
8 | O=C(Nc1cccc(S(=O)(=O)C(F)F)c1)c1ccc(Cl)c(S(=O)(=O)N2CCOCC2)c1 | 4.5% (inactive)
9 | O=C(c1cccc2c1-c1ccccc1/C2=N/O)N1CCCCC1 | 66.9% (active)
10 | CCOC(=O)C1CCN(S(=O)(=O)c2cccc3nonc23)CC1 | -27.8% (inactive)
11 | O=C(c1cnsn1)N1CCC(CO)(Cc2ccc(Cl)cc2)CC1 | -10.4% (inactive)
12 | COc1ccc(/C=C2\SC(=O)N(CCc3nnc(N)s3)C2=O)cc1 | 1.5% (inactive)
13 | O=S1(=O)CCC(S(=O)(=O)N2CCCCCC2)C1 (configuration not stated) | 98.1% (active)
14 | COc1ccc(/C=N/Nc2ccccc2C(=O)O)cc1Cn1cc([N+](=O)[O-])cn1 | -11.8% (inactive)
15 | Cc1cccc(Nc2nc(N)nc(CN3CCC(C)CC3)n2)c1C | -38.2% (inactive)
16 | Cc1ccc(N2C(=O)/C(=C/c3cccnc3)SC2=S)cc1 | 56.2% (inactive)
17 | CCCCn1c(SCC(=O)Nc2nnc(C)s2)nnc1-c1ccoc1C | 8.6% (inactive)
18 | Cc1c(NC(=S)NC(=O)CC(C)C)c(=O)n(-c2ccccc2)n1C | -31.4% (inactive)
19 | CC12C(=O)N(c3ccc(C(=O)N4CCOCC4)cc3)C(=O)C1C1c3ccccc3C2c2ccccc21 (configuration not stated) | -20.5% (inactive)
20 | COc1cccc(OC)c1-c1nn(-c2ncc(C(F)(F)F)cc2Cl)c(=O)o1 | -7.3% (inactive)
21 | Cc1ccc(S(=O)(=O)Nc2ccccc2C(N)=O)cc1 | -11.8% (inactive)
22 | Cc1ccc(S(=O)(=O)N(CC(=O)Nc2cccnc2)c2cccc([N+](=O)[O-])c2)cc1 | -14.2% (inactive)
23 | O=C(CSc1nc2c(cnn2-c2ccc(F)cc2)c(=O)[nH]1)N1CCCc2ccccc21 | 4.3% (inactive)

Row | Compound | inhibition
24 | COc1ccccc1N(C(=O)CCl)c1cn(C(C)=O)c2ccccc12 | 93% (active)
25 | CCCN1C(=O)/C(=C/c2nc3ccccc3c(=O)[nH]2)c2ccccc21 | -6.3% (inactive)
26 | CCOc1cc(C2C(C(=O)OC)=CN(Cc3ccc(Cl)cc3)C=C2C(=O)OC)ccc1O | -1.2% (inactive)
27 | CC(=O)Nc1cccc(CP(=O)(c2ccccc2)c2ccccc2)c1 | -3.5% (inactive)
28 | O=C1OCC/C1=C\c1ccc2c(c1)OCO2 | -0.1% (inactive)
29 | Cc1ccccc1Nc1n[nH]c(C)c1[N+](=O)[O-] | -24.5% (inactive)
30 | CC[C@@]12C(=O)N(c3cccc(Br)c3)C(=O)N1[C@H](c1ccc(Cl)cc1)[C@@H]1C(=O)N(C3CCCCC3)C(=O)[C@@H]12 | 10.3% (inactive)
31 | CC1(C)OC(=O)CC1C(=O)NCc1ccccc1 (configuration not stated) | -18.4% (inactive)
32 | Fc1cccc(CN2CCN(Cc3nc(CCc4ccccc4)no3)CC2)c1 | -21.1% (inactive)
33 | Cc1ccc(S(=O)(=O)N/N=C/c2ccccc2O)cc1 | -2.2% (inactive)
34 | Cc1ccccc1-c1nc(CS(=O)CC(=O)NC(C)CCc2ccccc2)c(C)o1 (configuration not stated) | 19.2% (inactive)
35 | Cc1ccc(NC(=O)c2cc(-n3cnnc3)ccc2Cl)cc1 | -21.5% (inactive)
36 | O=Cc1c(NCCN2CCOCC2)c2ccccc2[nH]c1=O | 59.2% (active)
37 | Cc1ccc(/C(O)=C2\C(=O)C(=O)N(C)C2c2ccc(Br)cc2)cc1 (configuration not stated) | -22% (inactive)
38 | COc1cc2c(cc1OC)CN(CC(=O)Nc1ccc(C)c(S(=O)(=O)N3CCOCC3)c1)CC2 | -14.6% (inactive)
39 | COc1ccc(-c2nsc3c(N4CCCCC4C)ncnc23)cc1 (configuration not stated) | 77.6% (active)
40 | Cc1nc2nc[nH]n2c(=O)c1CC(=O)O | 14.8% (inactive)
41 | CC(=O)NNC(=O)c1ccncc1 | -26.4% (inactive)
42 | Cc1ccc(S(=O)(=O)N(CC(=O)N/N=C/c2cccc(C)c2)c2cccc3cccnc23)cc1 | -9% (inactive)
43 | COc1ccc(-n2c(Cc3cccn3C)nnc2SCC(=O)Nc2ccc(C)c(Cl)c2)cc1 | 75.8% (active)
44 | COc1ccc(CNC(=O)c2csc(Cc3ccc(Cl)cc3)n2)cc1 | 25.6% (inactive)
45 | COc1ccc(OC)c(N/C=C/C(=O)c2ccccc2)c1 | 62.5% (active)
46 | Cc1ccc2nc(NC(=O)c3ccccn3)sc2c1 | 109% (active)

Row | Compound | inhibition
47 | CCC(=O)c1ccc(OCC(=O)Nc2ccc(N3CCOCC3)cc2N2CCOCC2)cc1 | -43.2% (inactive)
48 | CCCCCCCSc1nnc(N)s1 | 5.6% (inactive)
49 | CCCCn1c(NC(C)=O)c(C#N)c2nc3ccccc3nc21 | 22.5% (inactive)
50 | COc1ccc(/C=C/c2nc3ccccc3n2Cc2ccccc2OC)cc1 | 5.5% (inactive)
51 | COC(=O)/C=C/c1ccc(-n2ccnc2)cc1 | -9.9% (inactive)
52 | Cc1nc2sc(-c3ccccc3)cc2c(=O)n1N | 29.8% (active)
53 | C=CCOc1ccc2ccccc2c1CNCCCN1CCOCC1 | 10% (inactive)
54 | CCOC(=O)c1c(NC(=O)c2cccc(N3C(=O)CCC3=O)c2)sc2c1CCN(CC)C2 | -16.7% (inactive)
55 | COc1ccc(/C=N/Nc2nc(C(=O)O)cs2)cc1 | -35.9% (inactive)
56 | CCN(CC)c1ccc(S(=O)(=O)N2CCOCC2)cc1NC(=O)CN1CCN(Cc2ccccc2)CC1 | -3.8% (inactive)
57 | COc1ccc(/C=C/C(=O)c2ccc(C(=O)/C=C/c3ccc(OC)c(OC)c3)cc2)cc1OC | -4.9% (inactive)
58 | CC1=NCCN1S(=O)(=O)c1cc([N+](=O)[O-])ccc1Cl | -40.2% (inactive)
59 | COc1ccc(N/C=C/C(=O)c2ccccc2)cc1 | -59% (inactive)
60 | O=C(Nc1ccc(N2CCCCC2)cc1)c1cccnc1Cl | -28% (inactive)
61 | O=C(Nc1ccc(N2CCOCC2)cc1)c1cnccn1 | 52.9% (active)
62 | Cc1cc(/C=c2/sc3nc4ccccc4n3c2=O)c(C)n1-c1ccccn1 | 74.4% (active)
63 | Cc1noc(C)c1C(=O)N1CCCC(N2CCN(c3cccc(C(F)(F)F)c3)CC2)C1 (configuration not stated) | -31.8% (inactive)
64 | O=[N+]([O-])c1cccc(Nc2nc(Cl)nc(Cl)n2)c1 | 14.4% (inactive)
65 | Cc1ccc(NC(=O)COc2ncnc3cc([N+](=O)[O-])ccc23)cc1S(=O)(=O)N1CCOCC1 | -14.7% (inactive)
66 | O=C(Nc1cccc(Cl)c1)c1cccnn1 | -9.2% (inactive)
67 | O=C(NCCc1ccccc1)C(=O)N/N=C/c1ccccc1C(F)(F)F | -5.8% (inactive)
